Experimental data published in PMC7862700, “An all-to-all approach to the identification of sequence-specific readers for epigenetic DNA modifications on cytosine”.

How the values were obtained:
Test in all cases: DAPPL (digital affinity profiling via proximity ligation, sequencing); 10 mM Tris-HCl pH 7.5, 50 mM NaCl, 1 mM DTT, 4% glycerol, room temperature, 30 min; GST-TFs on glutathione beads, 16-mer random dsDNA library, 0.1% formaldehyde crosslink after washing; high values mean tight binding
FEV = target: T1, FEV (Homo sapiens, UniProt Q99581 1-238); details: protein: recombinant; tags: N-terminal GST; dsDNA, one strand shown
T1 sequence: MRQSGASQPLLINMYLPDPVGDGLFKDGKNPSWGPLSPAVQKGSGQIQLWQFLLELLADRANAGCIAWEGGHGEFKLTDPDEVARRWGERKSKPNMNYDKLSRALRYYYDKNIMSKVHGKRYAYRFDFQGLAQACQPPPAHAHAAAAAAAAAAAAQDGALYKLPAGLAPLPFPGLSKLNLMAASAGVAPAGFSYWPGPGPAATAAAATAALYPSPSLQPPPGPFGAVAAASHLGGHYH
Method in brief: (§1)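 Binding signal is each hexamer's read frequency for a factor divided by its frequency in the tag-only sample. The factors were GST-fused human transcription factors from yeast, captured on glutathione beads, DNA-barcoded and pooled with that sample. Pools were incubated with 200 nmole of a random double-stranded 16-mer DNA library in Tris/NaCl/DTT/glycerol buffer at room temperature for 30 min, then washed, crosslinked with 0.1% formaldehyde, proximity-ligated with BsaI/T4 ligase (1 h, 37 °C), PCR-amplified and sequenced on an Illumina NextSeq500.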

ETV5 = ETV5 (Homo sapiens, UniProt P41161 1-510); details: protein: recombinant; tags: N-terminal GST; dsDNA, one strand shown
Method in brief: as §1

HSF1 = HSF1 (Homo sapiens, UniProt Q00613 1-529); details: protein: recombinant; tags: N-terminal GST; chain copies: 3; dsDNA, one strand shown
Method in brief: as §1

SPIC = target: T2, SPIC (Homo sapiens, UniProt Q8N5J4 1-248); details: protein: recombinant; tags: N-terminal GST; dsDNA, one strand shown
T2 sequence: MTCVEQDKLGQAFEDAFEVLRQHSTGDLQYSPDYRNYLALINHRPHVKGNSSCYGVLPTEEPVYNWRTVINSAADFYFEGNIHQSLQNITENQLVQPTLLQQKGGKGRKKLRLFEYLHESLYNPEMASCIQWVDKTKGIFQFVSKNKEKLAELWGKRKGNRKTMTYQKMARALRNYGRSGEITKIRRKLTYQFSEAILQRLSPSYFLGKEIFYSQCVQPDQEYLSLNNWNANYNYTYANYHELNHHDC
Method in brief: as §1

ELF4 = ELF4 (Homo sapiens, UniProt Q99607 1-663); details: protein: recombinant; tags: N-terminal GST; dsDNA, one strand shown
Method in brief: as §1

ELK4 = target: T3, ELK4 (Homo sapiens, UniProt P28324-2 1-405); details: protein: recombinant; tags: N-terminal GST; dsDNA, one strand shown
T3 sequence: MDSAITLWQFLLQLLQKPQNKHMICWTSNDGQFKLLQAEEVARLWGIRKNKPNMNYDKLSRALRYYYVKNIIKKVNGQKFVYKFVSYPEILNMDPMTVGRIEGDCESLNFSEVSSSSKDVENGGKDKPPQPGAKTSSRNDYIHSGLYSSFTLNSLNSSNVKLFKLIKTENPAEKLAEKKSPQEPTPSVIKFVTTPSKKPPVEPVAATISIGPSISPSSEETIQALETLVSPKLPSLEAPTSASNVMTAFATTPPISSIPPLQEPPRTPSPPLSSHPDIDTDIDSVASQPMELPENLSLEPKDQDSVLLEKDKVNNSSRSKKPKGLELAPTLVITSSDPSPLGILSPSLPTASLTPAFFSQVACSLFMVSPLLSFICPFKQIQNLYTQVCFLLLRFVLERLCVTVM
Method in brief: as §1

ETV2 = target: T4, ETV2 (Homo sapiens, UniProt O00321 1-342); details: protein: recombinant; tags: N-terminal GST; dsDNA, one strand shown
T4 sequence: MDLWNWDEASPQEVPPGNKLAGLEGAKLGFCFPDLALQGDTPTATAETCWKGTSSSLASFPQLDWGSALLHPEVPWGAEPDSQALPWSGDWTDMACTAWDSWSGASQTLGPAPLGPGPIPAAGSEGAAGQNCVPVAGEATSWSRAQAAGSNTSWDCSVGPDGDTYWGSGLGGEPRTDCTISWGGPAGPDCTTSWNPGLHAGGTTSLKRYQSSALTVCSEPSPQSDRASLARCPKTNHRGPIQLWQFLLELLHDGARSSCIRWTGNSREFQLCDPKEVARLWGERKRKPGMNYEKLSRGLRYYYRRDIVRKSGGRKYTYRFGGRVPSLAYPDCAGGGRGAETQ
Method in brief: as §1

ELF3 = target: T5, ELF3 (Homo sapiens, UniProt P78545 1-371); details: protein: recombinant; tags: N-terminal GST; dsDNA, one strand shown
T5 sequence: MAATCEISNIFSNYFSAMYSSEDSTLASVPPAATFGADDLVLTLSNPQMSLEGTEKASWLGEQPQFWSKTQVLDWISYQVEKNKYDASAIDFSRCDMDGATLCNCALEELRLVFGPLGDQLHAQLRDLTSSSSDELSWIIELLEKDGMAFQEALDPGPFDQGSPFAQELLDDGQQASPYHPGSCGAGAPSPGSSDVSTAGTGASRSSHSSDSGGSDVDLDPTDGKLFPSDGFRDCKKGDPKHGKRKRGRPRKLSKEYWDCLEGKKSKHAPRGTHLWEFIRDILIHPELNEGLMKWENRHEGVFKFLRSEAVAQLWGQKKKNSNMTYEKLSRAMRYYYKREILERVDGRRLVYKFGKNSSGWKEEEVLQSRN
Method in brief: as §1

CRX = CRX (Homo sapiens, UniProt O43186 1-299); details: protein: recombinant; tags: N-terminal GST; dsDNA, one strand shown
Method in brief: as §1

ETV1 = ETV1 (Homo sapiens, UniProt P50549 1-477); details: protein: recombinant; tags: N-terminal GST; dsDNA, one strand shown
Method in brief: as §1

ETV5, sequence (P41161 whole entry): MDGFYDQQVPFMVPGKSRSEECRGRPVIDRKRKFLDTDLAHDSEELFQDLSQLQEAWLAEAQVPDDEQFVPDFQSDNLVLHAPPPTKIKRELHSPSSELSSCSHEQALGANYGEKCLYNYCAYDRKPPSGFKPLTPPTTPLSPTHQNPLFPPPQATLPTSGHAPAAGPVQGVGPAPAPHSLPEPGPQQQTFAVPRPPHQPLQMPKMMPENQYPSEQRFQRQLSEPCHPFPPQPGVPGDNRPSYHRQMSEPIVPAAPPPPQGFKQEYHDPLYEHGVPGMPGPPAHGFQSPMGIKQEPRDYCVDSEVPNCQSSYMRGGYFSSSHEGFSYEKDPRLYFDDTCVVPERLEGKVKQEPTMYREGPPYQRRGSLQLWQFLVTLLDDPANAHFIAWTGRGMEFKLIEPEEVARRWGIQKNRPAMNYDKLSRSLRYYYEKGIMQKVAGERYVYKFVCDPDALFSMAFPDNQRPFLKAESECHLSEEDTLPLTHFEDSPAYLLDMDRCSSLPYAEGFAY
ELF4, sequence (Q99607 whole entry): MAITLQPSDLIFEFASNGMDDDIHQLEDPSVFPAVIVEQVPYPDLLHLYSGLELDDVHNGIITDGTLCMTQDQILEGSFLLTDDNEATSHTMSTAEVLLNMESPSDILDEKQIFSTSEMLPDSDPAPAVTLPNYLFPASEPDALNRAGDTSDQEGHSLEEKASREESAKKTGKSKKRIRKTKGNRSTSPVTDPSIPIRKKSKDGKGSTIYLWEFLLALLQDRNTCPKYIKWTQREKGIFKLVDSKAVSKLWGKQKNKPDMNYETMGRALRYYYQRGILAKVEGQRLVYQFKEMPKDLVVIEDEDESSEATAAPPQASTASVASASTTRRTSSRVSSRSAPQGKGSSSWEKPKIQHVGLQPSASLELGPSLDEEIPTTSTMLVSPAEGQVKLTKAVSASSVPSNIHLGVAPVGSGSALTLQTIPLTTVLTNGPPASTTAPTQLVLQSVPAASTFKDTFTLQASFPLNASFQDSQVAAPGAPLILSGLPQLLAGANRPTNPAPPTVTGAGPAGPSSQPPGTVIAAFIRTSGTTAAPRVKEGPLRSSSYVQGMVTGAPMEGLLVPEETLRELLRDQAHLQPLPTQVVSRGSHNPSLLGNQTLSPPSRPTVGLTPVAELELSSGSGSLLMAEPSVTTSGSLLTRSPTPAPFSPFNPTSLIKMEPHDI
ETV1, sequence (P50549 whole entry): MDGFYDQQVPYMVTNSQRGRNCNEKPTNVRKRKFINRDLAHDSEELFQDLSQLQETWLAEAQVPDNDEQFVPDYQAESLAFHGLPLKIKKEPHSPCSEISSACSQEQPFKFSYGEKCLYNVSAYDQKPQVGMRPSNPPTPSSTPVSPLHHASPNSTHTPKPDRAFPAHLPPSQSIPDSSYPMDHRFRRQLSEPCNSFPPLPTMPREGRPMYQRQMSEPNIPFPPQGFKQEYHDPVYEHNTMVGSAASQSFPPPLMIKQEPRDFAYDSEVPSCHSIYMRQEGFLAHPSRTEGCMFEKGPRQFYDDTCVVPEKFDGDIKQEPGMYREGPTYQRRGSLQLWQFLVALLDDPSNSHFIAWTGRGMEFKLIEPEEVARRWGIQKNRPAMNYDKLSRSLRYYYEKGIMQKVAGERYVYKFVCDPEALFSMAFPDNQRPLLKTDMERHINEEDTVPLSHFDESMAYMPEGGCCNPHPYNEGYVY
CRX, sequence (O43186 whole entry): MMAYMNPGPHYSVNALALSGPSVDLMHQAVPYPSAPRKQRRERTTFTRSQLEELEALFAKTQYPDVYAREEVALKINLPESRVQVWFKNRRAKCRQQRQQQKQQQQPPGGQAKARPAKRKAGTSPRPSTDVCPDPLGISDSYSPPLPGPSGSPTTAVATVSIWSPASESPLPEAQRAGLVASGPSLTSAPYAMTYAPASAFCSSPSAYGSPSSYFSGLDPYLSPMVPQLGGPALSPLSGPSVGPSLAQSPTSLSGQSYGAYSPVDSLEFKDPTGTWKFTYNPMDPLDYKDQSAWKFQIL
HSF1, sequence (Q00613 whole entry): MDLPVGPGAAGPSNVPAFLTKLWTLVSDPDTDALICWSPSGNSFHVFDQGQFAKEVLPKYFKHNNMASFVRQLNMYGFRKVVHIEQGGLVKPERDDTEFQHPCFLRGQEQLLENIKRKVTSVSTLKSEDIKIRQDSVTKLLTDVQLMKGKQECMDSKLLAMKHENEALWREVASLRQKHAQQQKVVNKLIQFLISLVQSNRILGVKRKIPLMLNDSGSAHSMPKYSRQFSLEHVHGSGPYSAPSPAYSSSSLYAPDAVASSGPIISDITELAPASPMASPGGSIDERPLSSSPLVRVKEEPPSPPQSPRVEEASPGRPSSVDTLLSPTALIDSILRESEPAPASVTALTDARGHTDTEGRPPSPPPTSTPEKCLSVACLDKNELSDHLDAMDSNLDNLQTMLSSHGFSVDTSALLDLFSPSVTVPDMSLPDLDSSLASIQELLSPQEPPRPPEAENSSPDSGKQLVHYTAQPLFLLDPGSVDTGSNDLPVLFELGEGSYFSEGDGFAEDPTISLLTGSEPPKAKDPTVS

| Sequence | binding signal (FEV) | binding signal (ETV5) | binding signal (HSF1) | binding signal (SPIC) | binding signal (ELF4) | binding signal (ELK4) | binding signal (ETV2) | binding signal (ELF3) | binding signal (CRX) | binding signal (ETV1) |
| --- | --- | --- | --- | --- | --- | --- | --- | --- | --- | --- |
| TATAAC | 1.26 fold enrichment (6-mer frequency, TF over GST control) | 1.2 fold enrichment (6-mer frequency, TF over GST control) | 1.15 fold enrichment (6-mer frequency, TF over GST control) | 1.2 fold enrichment (6-mer frequency, TF over GST control) | 1.2 fold enrichment (6-mer frequency, TF over GST control) | 1.17 fold enrichment (6-mer frequency, TF over GST control) | 1.1 fold enrichment (6-mer frequency, TF over GST control) | 1.25 fold enrichment (6-mer frequency, TF over GST control) | 1.43 fold enrichment (6-mer frequency, TF over GST control) | 1.25 fold enrichment (6-mer frequency, TF over GST control) |
| TACTAA | 1.16 fold enrichment (6-mer frequency, TF over GST control) | 1.18 fold enrichment (6-mer frequency, TF over GST control) | 1.51 fold enrichment (6-mer frequency, TF over GST control) | 1.24 fold enrichment (6-mer frequency, TF over GST control) | 1.32 fold enrichment (6-mer frequency, TF over GST control) | 1.4 fold enrichment (6-mer frequency, TF over GST control) | 1.1 fold enrichment (6-mer frequency, TF over GST control) | 1.27 fold enrichment (6-mer frequency, TF over GST control) | 2.1 fold enrichment (6-mer frequency, TF over GST control) | 1.29 fold enrichment (6-mer frequency, TF over GST control) |
| TCATTA | 1.11 fold enrichment (6-mer frequency, TF over GST control) | 1.11 fold enrichment (6-mer frequency, TF over GST control) | 1.18 fold enrichment (6-mer frequency, TF over GST control) | 1.24 fold enrichment (6-mer frequency, TF over GST control) | 1.15 fold enrichment (6-mer frequency, TF over GST control) | 1.16 fold enrichment (6-mer frequency, TF over GST control) | 1.08 fold enrichment (6-mer frequency, TF over GST control) | 1.07 fold enrichment (6-mer frequency, TF over GST control) | 1.62 fold enrichment (6-mer frequency, TF over GST control) | 1.08 fold enrichment (6-mer frequency, TF over GST control) |
| CTTACC | 1.25 fold enrichment (6-mer frequency, TF over GST control) | 1.21 fold enrichment (6-mer frequency, TF over GST control) | 1.26 fold enrichment (6-mer frequency, TF over GST control) | 1.34 fold enrichment (6-mer frequency, TF over GST control) | 1.25 fold enrichment (6-mer frequency, TF over GST control) | 1.27 fold enrichment (6-mer frequency, TF over GST control) | 1.27 fold enrichment (6-mer frequency, TF over GST control) | 1.27 fold enrichment (6-mer frequency, TF over GST control) | 1.58 fold enrichment (6-mer frequency, TF over GST control) | 1.28 fold enrichment (6-mer frequency, TF over GST control) |
| AGAAAT | 1.12 fold enrichment (6-mer frequency, TF over GST control) | 1.17 fold enrichment (6-mer frequency, TF over GST control) | 2.04 fold enrichment (6-mer frequency, TF over GST control) | 1.22 fold enrichment (6-mer frequency, TF over GST control) | 1.15 fold enrichment (6-mer frequency, TF over GST control) | 1.03 fold enrichment (6-mer frequency, TF over GST control) | 1.19 fold enrichment (6-mer frequency, TF over GST control) | 1.2 fold enrichment (6-mer frequency, TF over GST control) | 1.35 fold enrichment (6-mer frequency, TF over GST control) | 1.13 fold enrichment (6-mer frequency, TF over GST control) |
| ACTTAC | 1.09 fold enrichment (6-mer frequency, TF over GST control) | 1.17 fold enrichment (6-mer frequency, TF over GST control) | 1.15 fold enrichment (6-mer frequency, TF over GST control) | 1.1 fold enrichment (6-mer frequency, TF over GST control) | 1.24 fold enrichment (6-mer frequency, TF over GST control) | 1.12 fold enrichment (6-mer frequency, TF over GST control) | 1.06 fold enrichment (6-mer frequency, TF over GST control) | 1.23 fold enrichment (6-mer frequency, TF over GST control) | 1.42 fold enrichment (6-mer frequency, TF over GST control) | 1.16 fold enrichment (6-mer frequency, TF over GST control) |
| CAACTA | 1.27 fold enrichment (6-mer frequency, TF over GST control) | 1.26 fold enrichment (6-mer frequency, TF over GST control) | 1.2 fold enrichment (6-mer frequency, TF over GST control) | 1.22 fold enrichment (6-mer frequency, TF over GST control) | 1.31 fold enrichment (6-mer frequency, TF over GST control) | 1.24 fold enrichment (6-mer frequency, TF over GST control) | 1.18 fold enrichment (6-mer frequency, TF over GST control) | 1.32 fold enrichment (6-mer frequency, TF over GST control) | 1.24 fold enrichment (6-mer frequency, TF over GST control) | 1.24 fold enrichment (6-mer frequency, TF over GST control) |
